Screening results: PubChem, National Center for Advancing Translational Sciences (NCATS)
DT40 TDP1 CPT: growth inhibition of DT40 Tdp1-/-;hTDP1 cells with camptothecin (screen for TDP1 inhibitors) | chicken DT40 Tdp1-/-;hTDP1 cells + 20 nM CPT, ATP luminescence, 48 h | Potency, µM (series often up to 46.2 µM), inactives show at the top dose activity change, negative = growth inhibition, usual class: inhibitors | hit rate 12% among 420,000 | AID 686979; note: % is set by controls: 0 for no effect and ±100 for the full control effect; nearly all actives have a fitted effect of over 55% in size
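Chicken DT40 Tdp1-/- cells stably complemented with human TDP1 were seeded at 400 cells/well in medium containing 20 nM camptothecin, exposed to pin-transferred compounds, and grown at 37 °C for at least 48 hr. Viability was read as ATP luminescence.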
HT1080NT lethal: kills 2HG-producing HT-1080-NT fibrosarcoma cells; HT-1080-NT fibrosarcoma viability, CellTiter-Glo ATP luminescence, 48 h; Potency, µM (titrated, usually from 46.1 µM), inactives show top-dose activity, negative = less viability, usual class: cytotoxic; hit rate 1.6% among 360,000;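 note: NT is the 2HG producing partner of a matched IDH1 knockdown line; 0% = DMSO-treated cells and -100% = media-only wells without cells; nearly all actives have a fitted effect of over 55% in size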
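Fibrosarcoma NT cells, 750 per well in 5% FBS RPMI, were exposed to compound for 48 hours. Viability: CellTiter-Glo luminescence.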
TGFb SMAD3 inh: blocks TGF-b signaling | HepG2 CAGA-GFP TGF-b/SMAD3 reporter, GFP fluorescence, 18 h; TGF-beta stimulated, 500 pg/mL final | Potency, µM (series often up to 46.1 µM), without a hit: top-dose activity, negative = inhibition, actives largely listed as inhibitors | hit rate 1.2% among 410,000 | AID 588855; note: % is set by controls: 0 for no effect and ±100 for the full control effect; nearly all actives have a fitted effect of over 65% in size
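TGF-beta reporter screen: HEPG2 CAGA-GFP, 1% FBS, 500 pg/mL TGF-beta final, 18 h; per-cell GFP summed per well; curves fitted and categorized by class.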
TDP1 cell noCPT: qHTS for Inhibitors of human tyrosyl-DNA phosphodiesterase 1 (TDP1): qHTS in cells in absence of CPT; Potency, µM (top dose mostly 46.2 µM), for inactives: top-dose activity change, negative = growth inhibition, hits mostly inhibitors; DT40 Tdp1-/- hTDP1 cells, no CPT, ATP luminescence, 48 h; hit rate 15% among 420,000; note: % is set by controls: 0 for no effect and ±100 for the full control effect; nearly all actives have a fitted effect of over 55% in size
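No-CPT arm: Tdp1-/-;hTDP1 DT40 cells (400/well) plus compounds, incubated ≥48 hr at 37 °C. Readout CellTiter-Glo luminescence.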
HT1080 IDH1KD tx: toxicity to HT-1080 IDH1 knockdown cells (counter line); hit rate 2% among 360,000; HT-1080 IDH1 knockdown viability, ATP luminescence, 48 h; Potency, µM (series often up to 46.1 µM), without a hit: at the highest dose activity, negative = toxicity, most hits filed as cytotoxic;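 note: 0% = DMSO wells and -100% = cell-free medium wells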
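% activity derives from luminescence (CellTiter-Glo), normalised to DMSO and no-cell wells. HT-1080-IDH1KD cells, 750/well, had 48 h compound exposure at 37 °C.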
HepG2 viability: kills HepG2 cells in TGF-b inhibitor counter-screen | HepG2 CAGA-GFP viability, ATP luminescence, 18 h | Potency, µM (doses to about 46.1 µM), for inactives: at the highest dose activity change, negative = cytotoxicity, actives largely listed as cytotoxic | hit rate 0.76% among 410,000 | AID 588856
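CellTiter-Glo luminescence gave cytotoxicity after 18 hours at 37 degrees C. The cells were HepG2 CAGA-GFP in 1% FBS DMEM, stimulated with 500 pg/mL TGF-beta after compound addition. %Activity was normalised to no-cell wells (complete cell-killing) and DMSO (no toxicity), and curves were fitted and classified.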
* hit, by the source's call; ? = inconclusive; / = not tested or not shown. This is a sample that favours compounds with a hit; in the whole collection about 17% have one here. Calls come from the whole dose curve; as a rule, active = well fitted curve in the direction sought with a large enough effect; inconclusive = small, poorly fitted or top-dose-only effect, or another doubt; inactive = no such curve, though single readings can be large; an effect the other way counts as inactive or inconclusive. Potency is the fitted concentration of half-maximal effect.

SMILES	DT40 TDP1 CPT	HT1080NT lethal	TGFb SMAD3 inh	TDP1 cell noCPT	HT1080 IDH1KD tx	HepG2 viability
CC(=O)Oc1ccc(C(=O)Nc2cc(NC(=O)c3ccc(OC(C)=O)cc3)cc(C(=O)NC(C)(C)C)c2)cc1	20.6µM*	-24.4%	?	25.9µM*	-26.0%	-35.4%
Cc1cc(Br)ccc1NC(=O)C(Cc1ccccc1)NS(=O)(=O)c1ccc(Br)s1 (stereo unspecified)	?	/	-26.0%	?	/	-41.1%
CC(C)c1ccc(NC(=O)CN2C(=O)NC(Cc3c[nH]c4ccccc34)C2=O)cc1 (stereo unspecified)	?	?	?	16.4µM*	?	-39.6%
O=C(CSc1ccccc1)NC1CCCCCC1	3.7%	10.6%	7.4%	-6.9%	14.0%	2.2%
O=C(Cn1ncc2c3ccccc3n(Cc3ccc(Cl)cc3)c2c1=O)NCCC1=CCCCC1	4.0%	/	1.1%	-3.4%	/	5.5%
O=c1c2c3c(sc2nc(NCCO)n1Cc1ccco1)CCCCC3	-64.1%	-24.7%	-23.1%	?	?	-23.4%
CCCC(C)NC(=O)COc1ccc(Sc2ccc(OCC(=O)NC(C)CCC)cc2)cc1 (stereo unspecified)	8.2µM*	-22.1%	-11.9%	11.6µM*	-8.3%	-22.2%
CCN1CCN(Cc2ccc(NC(=O)c3ccc(C)c(NC(=O)c4ccc5n[nH]nc5c4)c3)cc2C(F)(F)F)CC1	-0.7%	-2.7%	?	-0.9%	-6.6%	-25.7%
Cc1ccc(NC(=O)Cn2c(=O)n(CCC(=O)NCc3ccccc3Cl)c(=O)c3ccccc32)cc1	16.4µM*	/	?	20.6µM*	/	-26.4%
O=C(c1ccc(COc2c(F)c(F)cc(F)c2F)o1)N1CCN(c2ccccc2)CC1	18.4µM*	?	-9.4%	11.6µM*	-25.1%	-15.4%
COc1ccc(-c2csc(N3CCN(c4cc(C)nc5ccccc45)CC3)n2)cc1OC	14.6µM*	?	?	14.6µM*	16.4µM*	11.2µM*
COc1ccc(NC(=O)C2Cc3c(-c4cccc(C(N)=O)c4)ccnc3O2)cc1 (stereo unspecified)	5.8µM*	11.6µM*	8.1%	3.66µM*	14.6µM*	-22.4%
CCS(=O)(=O)N1Cc2ccccc2CC1C(=O)Nc1nnc(SCc2c(Cl)cccc2Cl)s1 (stereo unspecified)	?	-2.2%	?	?	-16.8%	-27.7%
N#C/C(=C\c1cccnc1)C(=O)Nc1ccccc1	-4.8%	22.0%	27.3%	?	19.4%	2.3%
COc1ccc(Br)cc1CNC(=O)CN1C(=O)c2cccnc2Oc2ccc(C)cc21	?	/	?	11.6µM*	/	-11.4%
C[C@H](CO)N1C[C@H](C)[C@@H](CN(C)Cc2ccc(Oc3ccccc3)cc2)Oc2cc(Br)ccc2S1(=O)=O	23.1µM*	?	12.6µM*	11.6µM*	?	-40.4%
COc1cc2cc(C(=O)Nc3ccc4c(c3)OCCO4)[nH]c2cc1OC	18.0%	9.8%	15.7%	?	17.7%	-2.3%
CCn1c(C)nc2cc(C(=O)NNC(=O)CCC3CCCCC3)ccc21	7.1%	1.0%	41.5%	-20.1%	3.1%	28.9%
Cn1c(=O)c(-c2cccs2)nc2cncnc21	20.7%	/	/	-21.2%	/	/
COc1ccc(NC(=O)Nc2nnc(-c3ccccc3SCc3ccccc3)s2)cc1	18.4µM*	-25.2%	-7.6%	6.51µM*	-26.5%	-23.7%
CC(=O)Nc1cccc(-c2ccnc3c2CC(C(=O)Nc2ccccc2)O3)c1 (stereo unspecified)	?	-1.1%	1.5%	?	15.4%	-20.2%
Cc1ccc(-c2csc(NC(=O)CSc3nnc4c(n3)[nH]c3ccccc34)n2)cc1	13µM*	18.4µM*	-11.4%	5.8µM*	20.6µM*	16.8%
Cc1cccc(NC(=O)c2ccc(C)c(S(=O)(=O)N3CCOCC3)c2)n1	4.6%	1.2%	6.3%	-1.1%	1.0%	0.4%
O=C(Cc1ccc(NC(=O)C2CCN(C(=O)C3CCCC3)CC2)cc1)Nc1cccc(C(=O)N2CCCCC2)c1	-24.7%	3.6%	-7.3%	-26.7%	4.6%	14.7%
